Several values for one entry are separate records, joined by “and”; a condition that tells them apart may be missing. Identical values can stand only once. Among all 5,500 compounds or so, about 2,000 (36%) were called active. Not shown: some 18% with an inconclusive outcome. No stated cut-off is given here; in the data, active means normalized growth mostly below about 0.91 (no sharp cut-off); inconclusive means no clear call, values can overlap the other calls; inactive means mostly above about 0.92. The list shows a part of the results.
Test: chemical genetic growth profiling, strain panel (AID 1159580);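 further: tested at 20 µM; growth read once vehicle control cultures reached saturation at 30 °C; 1 = growth at the plate median or of vehicle wells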
Details: S. cerevisiae deletion strains, growth OD

Measured: normalized growth

COc1ccc(-c2cc(=O)c3c(O)cc(O)cc3o2)cc1
1.01 (inactive) and 0.823 (active): locus YHR030C, strain SLT2, stronger effect = lower value
active: locus YHR079C, strain IRE1, stronger effect = lower value 0.847 | locus YJR066W, strain TOR1, stronger effect = lower value 0.792
inactive: locus YAL013W, strain DEP1, stronger effect = lower value 1.01 | locus YAL021C, strain ccr4, stronger effect = lower value 0.967 | locus YAL026C, strain drs2, stronger effect = lower value 0.975 | locus YAL030W, strain snc1, stronger effect = lower value 1 | locus YBL061C, strain skt5, stronger effect = lower value 1 | locus YBR009C, strain hhf1, stronger effect = lower value 0.939 | locus YBR021W, strain FUR4, stronger effect = lower value 1.02 | locus YBR023C, strain chs3, stronger effect = lower value 0.961 | locus YBR171W, strain sec66, stronger effect = lower value 0.999 | locus YBR229C, strain ROT2, stronger effect = lower value 1 | locus YBR231C, strain swc5, stronger effect = lower value 0.981 | locus YBR279W, strain paf1, stronger effect = lower value 0.977 | locus YCL011C, strain gbp2, stronger effect = lower value 0.958 | locus YCL016C, strain dcc1, stronger effect = lower value 0.955 | locus YCL029C, strain bik1, stronger effect = lower value 0.976 | locus YCL069W, strain vba3, stronger effect = lower value 0.967 | locus YCR088W, strain abp1, stronger effect = lower value 0.987 | locus YDL005C, strain med2, stronger effect = lower value 1.02 | locus YDL035C, strain GPR1, stronger effect = lower value 1.03 | locus YDL040C, strain nat1, stronger effect = lower value 0.996 | locus YDL074C, strain BRE1, stronger effect = lower value 0.95 | locus YDL101C, strain DUN1, stronger effect = lower value 0.978 | locus YDL185W, strain tfp1, stronger effect = lower value 0.963 | locus YDL192W, strain arf1, stronger effect = lower value 0.989 | locus YDR001C, strain nth1, stronger effect = lower value 0.988 | locus YDR069C, strain doa4, stronger effect = lower value 1.02 | locus YDR101C, strain arx1, stronger effect = lower value 0.985 | locus YDR137W, strain rgp1, stronger effect = lower value 0.87 | locus YDR159W, strain sac3, stronger effect = lower value 0.996 | locus YDR162C, strain NBP2, stronger effect = lower value 0.999 | locus YDR195W, strain ref2 1.1 | locus YDR297W, strain sur2, stronger effect = lower value 0.994 | locus YDR318W, strain mcm21, stronger effect = lower value 0.982 | locus YDR334W, strain swr1, stronger effect = lower value 0.992 | locus YDR335W, strain msn5, stronger effect = lower value 0.978 | locus YDR388W, stronger effect = lower value 0.979 | locus YDR392W, strain spt3, stronger effect = lower value 0.804 | locus YDR502C, strain sam2, stronger effect = lower value 0.984 | locus YEL003W, strain gim4, stronger effect = lower value 0.963 | locus YEL037C, strain rad23, stronger effect = lower value 0.994 | locus YEL061C, strain CIN8 (second series), stronger effect = lower value 0.988 | locus YEL061C, strain CIN8, stronger effect = lower value 0.987 | locus YER015W, strain faa2, stronger effect = lower value 0.964 | locus YER016W, strain bim1, stronger effect = lower value 1.01 | locus YER110C, stronger effect = lower value 0.972 | locus YER111C, strain swi4, stronger effect = lower value 1.01 | locus YER155C, strain BEM2 (second series), stronger effect = lower value 0.966 | locus YER155C, strain BEM2, stronger effect = lower value 0.991 | locus YER167W, strain BCK2, stronger effect = lower value 1 | locus YFR010W, strain ubp6, stronger effect = lower value 1.01 | locus YGL078C, strain dbp3, stronger effect = lower value 0.978 | locus YGL086W, strain mad1, stronger effect = lower value 0.989 | locus YGL167C, strain pmr1, stronger effect = lower value 1.01 | locus YGL173C, strain kem1, stronger effect = lower value 1.01 | locus YGL227W, strain vid30, stronger effect = lower value 0.99 | locus YGL240W, strain doc1, stronger effect = lower value 0.975 | locus YGL248W, strain PDE1, stronger effect = lower value 0.984 | locus YGL253W, strain hxk2, stronger effect = lower value 0.964 | locus YGR135W, strain pre9, stronger effect = lower value 0.984 | locus YGR252W, strain gcn5, stronger effect = lower value 1.04 | locus YHR013C, strain ard1, stronger effect = lower value 1.06 | locus YHR027C, strain rpn1, stronger effect = lower value 1.01 | locus YHR079C, strain IRE1 (second series), stronger effect = lower value 0.971 | locus YHR094C, strain hxt1, stronger effect = lower value 0.992 | locus YHR129C, strain ARP1, stronger effect = lower value 0.998 | locus YHR142W, strain chs7, stronger effect = lower value 0.914 | locus YHR200W, strain rpn10, stronger effect = lower value 0.979 | locus YIL066C, strain RNR3, stronger effect = lower value 1.01 | locus YIL073C, strain SPO22, stronger effect = lower value 0.942 | locus YIL125W, strain kgd1, stronger effect = lower value 0.996 | locus YIR030C, strain dcg1, stronger effect = lower value 0.981 | locus YJL092W, strain hpr5, stronger effect = lower value 0.983 | locus YJL095W, strain BCK1 (second series), stronger effect = lower value 0.998 | locus YJL115W, strain asf1, stronger effect = lower value 1 | locus YJL129C, strain trk1, stronger effect = lower value 0.946 | locus YJL134W, strain LCB3, stronger effect = lower value 1 | locus YJL154C, strain vps35, stronger effect = lower value 0.999 | locus YJL164C, strain tpk1, stronger effect = lower value 0.931 | locus YJL166W, strain qcr8, stronger effect = lower value 0.965 | locus YJL168C, strain set2, stronger effect = lower value 0.999 | locus YJL187C, strain SWE1 (second series), stronger effect = lower value 0.979 | locus YJL187C, strain SWE1, stronger effect = lower value 1.01 | locus YJR043C, strain POL32, stronger effect = lower value 1.04
0.957 (inactive) and 0.879 (active): locus YJL095W, strain BCK1, stronger effect = lower value

Reference: PubChem BioAssay AID1159580 (chemical genetic matrix, 2015)
